From PubChem BioAssay (NCATS)
Inconclusive results are not listed. This is one part of the list. Activity calls are given as the source filed them. Unless noted, the call rests on the fitted dose curve; in most records, active means well fitted curve in the direction sought with a large enough effect; inconclusive means small, poorly fitted or top-dose-only effect, or another doubt; inactive means no such curve, though single readings can be large; an effect the other way counts as inactive or inconclusive.

Legend:
[1] = molecular target: Cytochrome P450 3A4 (Homo sapiens) (UniProt P08684); assay: qHTS Assay for Inhibitors and Substrates of Cytochrome P450 3A4 (AID 884); further: on the % scale 0 is the no-effect control and ±100 the full control effect; nearly all actives have a fitted effect of over 50% in size
In short: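 20 nM human CYP3A4 with 25 uM Luciferin-PPXE (at KM) in 200 mM KPO4, preincubated 10 min with compound; NADPH regeneration started a 60 min RT reaction. Luciferin detected by luminescence, normalized to 57 uM ketoconazole as full inhibition.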

[2] = Confirmation and Secondary Assay for Modulators of Hemoglobin Beta Chain Splicing at IVS2 654 locus (AID 910);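 further: HeLa cells stably carrying EGFP split by mutant beta-globin IVS2-654 intron; % of control where 0% means no effect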
In short: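 HeLa cells stably expressing EGFP interrupted by β-globin IVS2-654 intron, seeded overnight in Opti-MEM/2% FCS, then treated 2 days at 37 °C. Restored splicing read as total peak GFP intensity per well by laser scanning cytometry (488 nm excitation, 500–520 nm emission); 500 nM antisense PNA as control.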

[3] = Confirmation and Secondary Assay for Modulators of Hemoglobin Beta Chain Splicing at IVS2 705 locus (AID 930);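 further: HeLa cells stably expressing the EGFP-705 splicing reporter; GFP fluorescence per well restored by corrected splicing of the IVS2-705 intron in EGFP; % of control where 0% means no effect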
In short: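 HeLa EGFP-705 reporter; 500 cells/well, o/n 37C 5% CO2; cpd 2 d; 488 ex/500-520 em laser scan; total peak GFP intensity/well. Ref: 500 nM […] antisense PNA.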

[4] = qHTS Assay for Lipid Storage Modulators (AID 1519; calls by dose curve; on activity change, negative = inhibition: on the % scale 0 is the no-effect control and ±100 the full control effect); conditions: Drosophila S3 cells, BODIPY lipid droplet/cell ratio, laser cytometry, cells loaded with oleic acid; for activity change, negative = inhibition: at 57.5 µM (top of the series)
In short: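 Cells seeded at 5,000 per well were treated with compounds over a concentration series and loaded with oleic acid (400 uM, as added). Lipid droplet fluorescence (488 nm excitation, 500-530 nm channel) was read by laser-scanning cytometry and normalized to 20 uM Triacsin C.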

[5] = molecular target: Ubiquitin carboxyl-terminal hydrolase 1 (Homo sapiens) (UniProt O94782); assay: Inhibitors of USP1/UAF1: Pilot qHTS (AID 504865);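 further: rhodamine fluorescence freed from ubiquitin-rhodamine substrate followed over time; top concentration of the series differs between compounds; on the % scale 0 is the no-effect control and ±100 the full control effect; nearly all actives have a fitted effect of over 35% in size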
In short: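 Enzyme-free wells gave the negative control, while test wells held 1nM USP1/UAF1 preincubated with compound for 15 min at room temperature. Ub-Rho at 150nM final started the reaction, and fluorescence at 480/540 nm was recorded kinetically.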

[6] = molecular target: ATPase family AAA domain-containing protein 5 (Homo sapiens) (UniProt Q96QE3); assay: HTS assay for small molecules that inhibit ELG1-dependent DNA repair in human embryonic kidney (HEK293T) cells expressing luciferase-tagged ELG1: Hit Confirmation (AID 624248); conditions: HEK293T ELG1-luciferase levels, luminescence; cells co-treated with 5-fluorouridine; further: potency means the concentration at half of the fitted maximal effect; nearly all actives have a fitted effect of over 55% in size
In short: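 HEK293T cells expressing luciferase-tagged ELG1 treated with 5-fluorouridine plus compound for 16 h at 37 C; luciferase activity then measured with ONE-Glo after 30 min at room temperature.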

[7] = molecular target: ATPase family AAA domain-containing protein 5 (Homo sapiens) (UniProt Q96QE3); assay: qHTS screen for small molecules that inhibit ELG1-dependent DNA repair in human embryonic kidney (HEK293T) cells expressing luciferase-tagged ELG1: Hit Confirmation using MMS Stimulated ELG1 (AID 624249); conditions: HEK293T luciferase-tagged ELG1 level; further: potency means the concentration at half of the fitted maximal effect; nearly all actives have a fitted effect of over 60% in size
In short: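 Seed HEK293T ELG1-luc cells (2,000/well). Add compounds at ~5 h, then MMS to 10 µM final. Incubate 16 h. Measure luciferase using Amplight.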

[8] = qHTS screen for small molecules that inhibit ELG1-dependent DNA repair: Hit Confirmation with 5FU Viability (AID 624250); conditions: cell viability with 5-FU; further: potency means the concentration at half of the fitted maximal effect
In short: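 Luminescent ATP read-out (CellTiter-Glo) gives cell viability after 16 h exposure of ELG1-luc HEK293T cells to test compounds combined with 10 µM final 5-fluorouridine.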

[9] = qHTS screen for small molecules that inhibit ELG1-dependent DNA repair: Hit Confirmation with MMS Viability (AID 624251); conditions: Cell viability with MMS; further: potency means the concentration at half of the fitted maximal effect; nearly all actives have a fitted effect of over 60% in size
In short: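 ELG1-luc HEK293T cells, 2,000/well, given compounds about 5 h after plating together with MMS at 10 µM final; viability measured by CellTiter-Glo after 16 h.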

[10] = molecular target: Luciferin 4-monooxygenase (Photinus pyralis) (UniProt P08659); assay: qHTS screen for small molecules that inhibit ELG1-dependent DNA repair: Hit Confirmation in Biochemical Luciferin Assay (AID 624253); further: on the % scale 0 is the no-effect control and ±100 the full control effect
In short: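 Luminescent signal from firefly luciferase acting on its luciferin substrate reagent was recorded with a CCD plate imager after compounds or DMSO had been pinned into the substrate and enzyme added last.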

[11] = molecular target: DNA dC->dU-editing enzyme APOBEC-3G (Homo sapiens) (UniProt Q9HC16); assay: qHTS for inhibitors of Vif-A3G interactions: Validation (AID 588379); further: 0% is about no effect
In short: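 HeLa cells stably expressing Vif and A3G-eYFP, 700 cells/well, incubated overnight at 37 deg C, then exposed to compound overnight at 37 deg C. Inhibition of Vif-mediated degradation read as increased yellow fluorescence (Ex 488/Em 500-530) by laser-scanning cytometry.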

[12] = measured here: cell count channel max response
[13] = measured here: lipid channel max response

ATPase family AAA domain-containing protein 5 (Homo sapiens), sequence (Q96QE3 whole entry, looked up, the tested form may be a part): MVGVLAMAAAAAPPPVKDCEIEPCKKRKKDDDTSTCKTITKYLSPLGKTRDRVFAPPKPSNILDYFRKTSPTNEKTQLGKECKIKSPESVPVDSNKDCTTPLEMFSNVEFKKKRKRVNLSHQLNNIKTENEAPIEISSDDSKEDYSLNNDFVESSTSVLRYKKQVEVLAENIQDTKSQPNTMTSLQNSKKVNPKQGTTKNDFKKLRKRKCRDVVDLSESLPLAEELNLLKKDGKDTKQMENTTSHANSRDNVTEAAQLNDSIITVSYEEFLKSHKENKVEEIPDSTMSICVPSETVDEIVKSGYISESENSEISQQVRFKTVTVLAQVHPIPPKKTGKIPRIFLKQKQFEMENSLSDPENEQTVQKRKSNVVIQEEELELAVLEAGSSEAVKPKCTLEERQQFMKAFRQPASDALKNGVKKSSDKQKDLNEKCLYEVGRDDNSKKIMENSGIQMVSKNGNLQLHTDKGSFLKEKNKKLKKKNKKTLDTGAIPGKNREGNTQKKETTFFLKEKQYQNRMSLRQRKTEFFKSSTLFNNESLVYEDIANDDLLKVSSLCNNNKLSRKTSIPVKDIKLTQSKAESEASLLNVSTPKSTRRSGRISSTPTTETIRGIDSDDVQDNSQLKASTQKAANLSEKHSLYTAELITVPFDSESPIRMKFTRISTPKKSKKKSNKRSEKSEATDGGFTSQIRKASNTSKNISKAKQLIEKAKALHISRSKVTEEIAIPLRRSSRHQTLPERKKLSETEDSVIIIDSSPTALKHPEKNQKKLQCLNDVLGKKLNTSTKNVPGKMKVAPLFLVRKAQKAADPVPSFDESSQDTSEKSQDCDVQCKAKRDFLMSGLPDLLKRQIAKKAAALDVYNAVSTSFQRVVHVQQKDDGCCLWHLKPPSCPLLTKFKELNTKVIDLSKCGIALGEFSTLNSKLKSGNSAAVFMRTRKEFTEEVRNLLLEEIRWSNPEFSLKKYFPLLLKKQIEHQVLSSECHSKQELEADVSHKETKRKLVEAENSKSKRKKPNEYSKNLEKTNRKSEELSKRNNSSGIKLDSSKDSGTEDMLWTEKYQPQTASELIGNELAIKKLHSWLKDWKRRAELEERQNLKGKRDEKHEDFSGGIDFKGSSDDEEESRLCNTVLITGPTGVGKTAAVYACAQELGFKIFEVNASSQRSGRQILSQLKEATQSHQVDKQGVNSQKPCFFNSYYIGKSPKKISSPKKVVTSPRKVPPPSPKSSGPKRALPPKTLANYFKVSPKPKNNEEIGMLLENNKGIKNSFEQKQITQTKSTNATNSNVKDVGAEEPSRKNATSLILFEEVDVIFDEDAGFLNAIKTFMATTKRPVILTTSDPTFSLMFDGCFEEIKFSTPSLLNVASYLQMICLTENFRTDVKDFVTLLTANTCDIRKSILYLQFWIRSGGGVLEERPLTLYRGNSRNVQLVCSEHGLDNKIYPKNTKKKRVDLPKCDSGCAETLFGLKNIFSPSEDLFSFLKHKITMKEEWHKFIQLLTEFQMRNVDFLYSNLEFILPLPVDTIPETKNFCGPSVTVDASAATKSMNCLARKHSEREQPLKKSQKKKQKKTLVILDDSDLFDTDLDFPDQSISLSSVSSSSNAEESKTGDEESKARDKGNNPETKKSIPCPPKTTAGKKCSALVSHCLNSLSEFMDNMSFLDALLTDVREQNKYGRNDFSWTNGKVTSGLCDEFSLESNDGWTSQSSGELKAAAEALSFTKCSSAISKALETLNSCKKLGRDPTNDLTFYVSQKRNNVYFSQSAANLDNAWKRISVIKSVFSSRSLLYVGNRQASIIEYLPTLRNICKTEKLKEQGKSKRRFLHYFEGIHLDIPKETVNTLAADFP
Cytochrome P450 3A4 (Homo sapiens), sequence (P08684 whole entry, looked up): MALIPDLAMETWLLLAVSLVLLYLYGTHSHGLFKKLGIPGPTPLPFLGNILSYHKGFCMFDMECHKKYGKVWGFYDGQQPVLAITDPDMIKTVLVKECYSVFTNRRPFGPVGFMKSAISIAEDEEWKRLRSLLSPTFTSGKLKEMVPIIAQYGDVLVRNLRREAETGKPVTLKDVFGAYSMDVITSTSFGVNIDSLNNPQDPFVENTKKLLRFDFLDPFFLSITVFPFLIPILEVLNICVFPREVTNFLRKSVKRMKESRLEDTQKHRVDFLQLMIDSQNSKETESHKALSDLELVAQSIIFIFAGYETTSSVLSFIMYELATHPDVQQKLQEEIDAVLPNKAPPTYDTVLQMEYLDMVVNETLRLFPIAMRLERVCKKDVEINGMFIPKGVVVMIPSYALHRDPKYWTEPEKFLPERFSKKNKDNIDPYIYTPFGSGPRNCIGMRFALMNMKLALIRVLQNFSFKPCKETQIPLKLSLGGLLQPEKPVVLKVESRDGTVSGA
Ubiquitin carboxyl-terminal hydrolase 1 (Homo sapiens), sequence (O94782 whole entry, looked up): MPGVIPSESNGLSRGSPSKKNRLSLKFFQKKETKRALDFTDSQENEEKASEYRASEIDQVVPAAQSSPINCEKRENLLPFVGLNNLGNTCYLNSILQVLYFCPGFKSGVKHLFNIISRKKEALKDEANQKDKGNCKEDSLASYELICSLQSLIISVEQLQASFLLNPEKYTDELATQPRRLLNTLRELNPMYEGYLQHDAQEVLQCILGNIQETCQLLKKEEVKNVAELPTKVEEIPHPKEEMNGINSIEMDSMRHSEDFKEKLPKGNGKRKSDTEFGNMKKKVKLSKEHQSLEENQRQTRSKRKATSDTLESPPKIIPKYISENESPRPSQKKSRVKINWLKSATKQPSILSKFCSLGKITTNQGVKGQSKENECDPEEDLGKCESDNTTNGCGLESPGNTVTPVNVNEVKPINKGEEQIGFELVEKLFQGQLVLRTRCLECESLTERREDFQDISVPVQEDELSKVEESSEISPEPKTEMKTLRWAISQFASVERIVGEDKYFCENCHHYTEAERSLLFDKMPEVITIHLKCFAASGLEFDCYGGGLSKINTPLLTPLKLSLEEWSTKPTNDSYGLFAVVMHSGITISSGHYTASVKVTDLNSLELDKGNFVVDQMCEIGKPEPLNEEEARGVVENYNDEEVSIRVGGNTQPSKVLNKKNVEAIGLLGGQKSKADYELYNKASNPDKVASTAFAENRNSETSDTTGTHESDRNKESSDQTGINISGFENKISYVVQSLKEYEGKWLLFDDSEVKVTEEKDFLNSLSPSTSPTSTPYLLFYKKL
DNA dC->dU-editing enzyme APOBEC-3G (Homo sapiens), sequence (Q9HC16 whole entry, looked up): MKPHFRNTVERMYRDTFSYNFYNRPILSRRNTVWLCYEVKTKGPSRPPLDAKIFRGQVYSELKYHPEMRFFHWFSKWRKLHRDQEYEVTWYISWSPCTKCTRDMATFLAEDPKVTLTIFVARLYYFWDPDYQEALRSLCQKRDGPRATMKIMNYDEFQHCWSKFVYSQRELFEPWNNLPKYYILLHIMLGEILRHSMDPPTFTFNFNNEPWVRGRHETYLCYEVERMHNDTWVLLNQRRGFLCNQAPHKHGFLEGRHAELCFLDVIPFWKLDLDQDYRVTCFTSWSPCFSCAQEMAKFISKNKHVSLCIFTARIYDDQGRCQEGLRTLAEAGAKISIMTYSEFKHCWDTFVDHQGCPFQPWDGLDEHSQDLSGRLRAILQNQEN

SMILES	Potency [1]	Potency [2]	Potency [3]	activity change, negative = inhibition [4]	max response [4, 12] [%]	max response [4, 13] [%]	Potency [5]	Potency [6]	Potency [7]	Potency [8]	Potency [9]	outcome [10]	outcome [11]
COC1CC(OC2CC[C@@]3(C=O)C4CC[C@]5(C)C(C6=CC(=O)OC6)CC[C@@]5(O)C4CC[C@]3(O)C2)OC(C)C1O (stereo partly drawn)	inactive	inactive	inactive	0.995% (inactive)	18.6	20.5	inactive	706 nM (active)	315 nM (active)	706 nM (active)	397 nM (active)	inactive	–
CC(C)(C)[C@]1(O)C[C@@H]2OC(=O)C[C@@]23C(=O)O[C@@H]2OC(=O)[C@H](O)[C@]213	inactive	–	–	3.73% (inactive)	5.67	8.55	inactive	–	–	–	–	–	inactive
